Reference: PubChem BioAssay AID2234 (The Scripps Research Institute Molecular Screening Center, 2010)
Where “and” joins values, the source holds several entries; their conditions need not be identical. Equal values may be shown once. In all, about 320,000 compounds went through this assay and about 480 (0.15%) were called active. Rule as the data show it: active = inhibition above about 33%; inactive = the rest. The list comes from a sample in which actives are over-represented; it also holds similar structures and randomly drawn compounds. Some structures have more than one record in an assay (separate samples or runs), and their calls can disagree.

Each compound was assayed against Lytic switch protein BZLF1 (Epstein-Barr virus (strain B95-8)) (UniProt P03206) (assay: Zta-DNA interaction blockers, Epstein-Barr virus – biochemical, fluorescence polarization, single concentration, counter-screen for EBNA-1 inhibitor project, primary screen (AID 2234)). Conditions: ZTA-DNA binding, at 11 µM, stronger effect = higher value.
Chain of Lytic switch protein BZLF1 (Epstein-Barr virus (strain B95-8)) (P03206 whole entry, looked up): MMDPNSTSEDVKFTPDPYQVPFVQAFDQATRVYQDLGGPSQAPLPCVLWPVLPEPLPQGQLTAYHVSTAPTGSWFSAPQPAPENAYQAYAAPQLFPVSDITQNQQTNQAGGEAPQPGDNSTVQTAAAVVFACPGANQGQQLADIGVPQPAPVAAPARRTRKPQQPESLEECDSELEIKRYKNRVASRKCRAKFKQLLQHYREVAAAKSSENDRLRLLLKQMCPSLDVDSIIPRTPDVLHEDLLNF

SMILES	inhibition
Cc1c(C(=O)c2cccc([N+](=O)[O-])c2)c2ccccn2c1CCC#N	-12.6% (inactive)
O=C(Nc1cccc(-c2nc3ccccc3[nH]2)c1)c1ccc(C(=O)Nc2cccc(-c3nc4ccccc4[nH]3)c2)cc1	84% (active)
COc1ccc(/C=C/CN2CCCC(C(=O)c3cc(F)ccc3F)C2)cc1 (stereo not drawn)	-3.1% (inactive)
CCOc1cc(C)c(S(=O)(=O)NCc2ccccn2)cc1C	12.5% (inactive)
O=C(OCC1O[C@@H](OC(=O)c2cc(O)c(O)c(O)c2)[C@@H](OC(=O)c2cc(O)c(O)c(O)c2)[C@@H](OC(=O)c2cc(O)c(O)c(O)c2)[C@@H]1OC(=O)c1cc(O)c(O)c(O)c1)c1cc(O)c(O)c(O)c1 (stereo partly drawn)	56.7% (active)
Cc1cccn2c(CNCC(C)Oc3cccnc3)c(C(=O)N3CCOCC3)nc12 (stereo not drawn)	13.7% (inactive)
COc1ccccc1C(=O)Nc1ccc(OCC(=O)N2CCCCC2)cc1	-10.8% (inactive)
CCc1nc2ccccc2n(CCOCCOCCn2c(=O)c(CC)nc3ccccc32)c1=O	-7.86% (inactive)
CC1CCC2(CC1)NC(=O)N(CC(=O)c1cccn1C)C2=O (stereo not drawn)	-3.24% (inactive)
O=C(COc1cccc(F)c1)Oc1ccc(C(=O)c2ccccc2)cc1	12.6% (inactive)
Cc1ccc(-c2nn(-c3ccc(F)cc3)cc2C(=O)NCC(c2cccs2)N2CCOCC2)cc1 (stereo not drawn)	2.78% (inactive)
CCOC(=O)CN(C(=O)CN1CCOCC1)c1ccc(Br)cc1	13% (inactive)
COCCOC(=O)C1=C(C)NC(=O)NC1c1cc2c(cc1Br)OCO2 (stereo not drawn)	-2.42% (inactive)
CN(C(=O)CN1C(=O)CCSc2ccc(S(=O)(=O)N3CCCC3)cc21)c1ccccc1	4.65% (inactive)
CCOc1ncccc1C(=O)OCC(=O)N1c2ccccc2CC1C (stereo not drawn)	6.32% (inactive)
C=CCN(C(=O)Nc1ccc2oc(C)nc2c1)c1ccccc1	14.4% (inactive)
O=C(/C=C/c1cc2c(cc1Br)OCO2)NCc1ccc(Cl)cc1	-6.35% (inactive)
COC(=O)c1ccc(CN2CCN(CCCc3ccccc3)C(CCO)C2)cc1 (stereo not drawn)	-17.9% (inactive)
CN1C(=O)/C(=C/c2ccco2)SC1=Nc1cccc(C(=O)O)c1	34% (active)
N#C/C=C1\Sc2ccccc2C(=O)N1CC(=O)N1CCN(S(=O)(=O)c2ccccc2)CC1	-8.28% (inactive)
Cc1ccc(S(=O)(=O)NCc2ccc(C(=O)NC3CCC(C)CC3)cc2)cc1 (stereo not drawn)	0.09% (inactive)
CCc1c(C)nc2c(-c3ccccc3)c(C)nn2c1Nc1ccc(NC(C)=O)cc1	-11.9% (inactive)

SMILES	inhibition
COCCCNC(=S)N1CCN(c2nc(-c3cccc(OC)c3)cs2)CC1	0.15% (inactive)
COC(=O)C1CCN(C(=O)c2cc(=O)[nH]c3ccccc23)CC1	-3.43% (inactive)
CSc1ccccc1NC(=O)c1ccc2c(c1)CCN2S(C)(=O)=O	14.6% (inactive)
O=C(NC1CC1)C1=C[C@H](c2coc3ccccc3c2=O)C[C@H](OCCCCO)O1	-2.42% (inactive)
Cn1c(=O)c2c(ncn2CCc2ccccc2)n(C)c1=O	-0.22% (inactive)
CC(C)C(=O)N1CCC2(CC1)Oc1ccc(F)cc1C(=O)C21CC(c2ccccc2)=NO1 (stereo not drawn)	7.48% (inactive)
C#CCOCCOCCOCCNc1nc(N2CCN(C(=O)CCCCCCCCCCNC(=O)[C@H](CCCCN)n3cc(C)nn3)CC2)nc(N2CCN(C(=O)CCCCCCCCCCNC(=O)[C@H](CO)n3cc(CCCSC)nn3)CC2)n1	12.7% (inactive)
Cc1ccc(Cc2cncc(O)c2)cc1S(=O)(=O)O	-9.54% (inactive)
O=C(CCCCCn1c(=S)[nH]c2ccsc2c1=O)NC1CCCCC1	10.7% (inactive)
CCCCNC(=O)C1(O)c2ccccc2NC(=O)N1c1ccc(Cl)cc1 (stereo not drawn)	2.71% (inactive)
CC(=O)N(C)c1ccc(NC(=O)C(F)(F)F)cc1	-2.47% (inactive)
C=CCn1c(SCC(=O)NC(=O)Cc2ccccc2)nc2ccccc2c1=O	-2.81% (inactive)
O=C(c1cc(S(=O)(=O)N2CCOCC2)ccc1Cl)N1CCOCC1	17.7% (inactive)
COc1cc(C2C(C(=O)c3cccs3)=C(O)C(=O)N2CCN2CCOCC2)ccc1OCCC(C)C (stereo not drawn)	-2.28% (inactive)
COC(=O)[C@H]1[C@H]2C[C@H]3c4[nH]c5ccccc5c4CCN3C[C@@H]2CC[C@@H]1O	-2.53% (inactive) and 42.8% (active)
O=C(NC(=S)Nc1cccc(-c2ccc(CO)o2)c1)c1cccs1	-14.3% (inactive)
Cc1ccc2c(c1)N(CC(=O)N1CCOCC1)C(=O)CO2	-24.9% (inactive)
CN1C(=O)/C(=C/c2ccc(C(=O)NC3CCCC3)cc2)Oc2ccccc21	-2.56% (inactive)
COc1cc(C2/C(=C(\O)c3ccc4c(c3)CC(C)O4)C(=O)C(=O)N2c2nnc(C)s2)cc(OC)c1OC (stereo not drawn)	-16.7% (inactive)
CN1/C(=c2/s/c(=C3/C(=O)N(c4ccccc4)NC3=Nc3ccccc3)n(C)c2=O)C(C)(C)c2ccccc21	7.42% (inactive)
CCc1nn(CCCC(=O)Nc2ccc(C)cc2C)c(=O)c2cc3occc3n12	-0.14% (inactive)
